Screening results as filed in PubChem.
PK Bst: modulators of Bacillus stearothermophilus pyruvate kinase. purified pyruvate kinase, luminescence ATP production; ribose 5-phosphate activator present at AC10. 1.2% of 51,000 active. Potency, µM. AID 361; in the data active = potency below about 11 µM; inconclusive = mostly about 12 µM to 25 µM;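 the screen sought inhibitors and activators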;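 note: scaled between full activation by ribose 5 phosphate and full inhibition by luteolin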
GBA activity: human lysosomal glucosylceramidase modulation; P04062; Potency, µM; AID 360; 1.1% of 48,000 active; purified enzyme, resorufin glucoside fluorescence (screen aimed at inhibitors), 20 min; in the data active = potency below about 15 µM; inconclusive = mostly about 16 µM to 33 µM;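 note: the screen sought inhibitors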
Target sequence (P04062 whole entry, looked up): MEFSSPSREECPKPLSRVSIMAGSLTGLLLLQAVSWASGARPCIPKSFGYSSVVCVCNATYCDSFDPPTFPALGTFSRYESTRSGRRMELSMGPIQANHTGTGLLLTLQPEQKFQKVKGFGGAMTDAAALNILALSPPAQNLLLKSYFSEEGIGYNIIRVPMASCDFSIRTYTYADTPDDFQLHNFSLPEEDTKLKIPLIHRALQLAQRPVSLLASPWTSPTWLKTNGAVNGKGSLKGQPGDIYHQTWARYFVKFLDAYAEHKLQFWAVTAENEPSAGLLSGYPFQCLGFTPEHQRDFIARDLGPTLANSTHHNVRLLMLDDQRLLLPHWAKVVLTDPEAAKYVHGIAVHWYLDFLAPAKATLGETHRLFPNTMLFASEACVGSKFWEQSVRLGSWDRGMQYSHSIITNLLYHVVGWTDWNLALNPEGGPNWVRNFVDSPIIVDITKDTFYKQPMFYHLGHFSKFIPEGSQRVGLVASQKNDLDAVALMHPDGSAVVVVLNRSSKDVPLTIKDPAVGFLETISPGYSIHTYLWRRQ
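Compounds titrated against 0.2 nM normal enzyme, 30 uM resorufin beta-D-glucopyranoside substrate, citrate/phosphate buffer with taurocholate and tween-20, pH 5.9. Reaction ran 20 min at room temperature; fluorescence (Ex 548/Em 600) gave AC50.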
Starred values were filed as active, the others as inactive; i = inactive; ? = inconclusive; . = no result given. Shown are actives, neighbours in structure and some others; about 2.3% of the full set was active somewhere. Potency is the fitted concentration of half-maximal effect.

SMILES	PK Bst	GBA activity
O=C(NC1=NCCS1)C1COc2ccccc2O1 (stereo not given)	4.3*	>77
O=C(Cn1c(NCCCO)nc2ccccc21)c1ccc(Br)cc1	>57	>77
CCc1c(C(=O)Nc2nnc(C3CC3)s2)csc1C	>57	1.5*
O=C(Nc1nnc(C(F)(F)F)s1)c1cccnc1	>57	.
COc1ccc(-n2c(SCC(=O)NCC3CCCO3)nc3n[nH]c(C)c3c2=N)cc1 (stereo not given)	>57	>77
CCCCC(CCC(=O)Nc1ccccc1C(=O)OCC)C(=O)O (stereo not given)	>57	?
O=C(NCc1ccccn1)c1cc(-c2ccccc2)on1	>57	>77
CCN(CC(=O)NCc1ccc(F)cc1)CC(O)COCc1cccc(OC)c1 (stereo not given)	>57	.
N#Cc1c(NC(=O)CSc2nnc(-c3ccccc3O)n2-c2ccccc2)sc2c1CCCC2	>57	10*
Cn1c(=O)c2sccc2n2c(CCCC(=O)NCc3ccc4c(c3)OCO4)nnc12	>57	>77
CC1(C)Cc2cccc(OCC(=O)N3CCN(S(=O)(=O)c4ccccc4)CC3)c2O1	>57	>77
O=C(O)c1cc(NS(=O)(=O)c2cccc3ccccc23)ccc1O	3.3*	>77
O=C(CCCc1nc(-c2ccc(Cl)cc2)no1)Nc1cccnc1	>57	.
Cc1cccc(OCc2nnc(SCc3cc(=O)n4cc(Br)ccc4n3)o2)c1	>57	i
Nc1nc(CN2CCN(c3ccc(F)cc3)CC2)nc(N2CCCc3ccccc32)n1	>57	10*
CCOC(=O)c1c(C)[nH]c(C(=O)COC(=O)CCC(=O)c2ccc3c(c2)OCCO3)c1C	>57	11*
Cc1ccc(C(=O)CSc2nnc(COc3cccc4cccnc34)o2)cc1	>57	>77
COc1ccccc1C(=O)Nc1ccc2c(c1)nc1n2CCSC1	5.6*	?
CC(=O)C(C(C)=O)c1c(Cl)c(O)c(O)c2c(C(=O)c3ccccc3)coc12	>57	>77
COc1cc(NC(=O)c2ccc3c(c2)OCO3)ccc1NC(=O)C(C)C	7.1*	>77
CCOC(=O)c1c(C)[nH]c(C(=O)COC(=O)C2CC2C)c1C (stereo not given)	i	7.8*
COc1ccc(-c2ccc(-c3noc(-c4ccccc4C)n3)c(OC)n2)cc1	.	11*
O=C(COc1ccc2oc(-c3ccccc3)cc(=O)c2c1)NCc1ccco1	4.1*	>77
CC1(c2ccc(Cl)cc2)NC(=O)N(CC(=O)NC(=O)NCc2ccco2)C1=O (stereo not given)	>57	>77
Cc1ccc(CSc2nnc(-c3cccs3)n2C)cc1	>57	>77
SMILES	PK Bst	GBA activity
COc1cccc(C(=O)Nc2ccc(-c3nnc(-c4ccco4)o3)cc2)c1	>26	.
Cc1cc(NC(=O)c2ccc3nc(-c4ccccc4)c(-c4ccccc4)nc3c2)no1	>57	14*
Cn1cnc2cc(NC(=O)c3ccco3)ccc21	.	>77
CCOC(=O)c1oc2ccccc2c1NC(=O)c1ccc2c(c1)OCO2	>57	>77
CC(=O)C1=C(C)Nc2ncnn2C1c1ccc(Cl)cc1Cl (stereo not given)	i	>77
CN1C(=O)N(C)C(NC(=O)Nc2ccccc2)C1NC(=O)Nc1ccccc1 (stereo not given)	>57	>77
CC1CCCC(C)N1C(=O)c1cc(F)c(F)cc1Cl (stereo not given)	.	>77
Cc1cc(C)nc(N2CCCC(C(=O)NC(C)CCc3ccco3)C2)n1 (stereo not given)	>57	>77
CC(C)CC1N=C2c3ccccc3N=C(SCc3cc(=O)n4ccccc4n3)N2C1=O (stereo not given)	>57	>77
Cn1c(O)c(C=Nc2ccc(Cc3ccncc3)cc2)c(=O)n(C)c1=O	>26	.
COc1cccc2cc(-c3cn4cccc(C)c4n3)c(=O)oc12	>57	>77
CNc1ccc(C(O)(C(F)(F)F)C(F)(F)F)cc1C(O)(C(F)(F)F)C(F)(F)F	>57	13*
O=C(Cc1cccs1)Nc1nc2c(s1)CCCC2	>57	>77
Cc1cccc(N(C)S(=O)(=O)c2ccc3[nH]cc(C(=O)N4CCOCC4)c(=O)c3c2)c1	>57	>77
CN(C)Cc1cc(CCNC(=O)c2ccc(Cl)cc2)ccc1O	>57	i
Cc1ccc(C)c(N2CCN(C(=O)c3ccc(NS(=O)(=O)c4c(C)noc4C)cc3)CC2)c1	>57	?
CC1(C)CSC(=S)N1S(=O)(=O)c1ccccc1	>57	>77
CC1CCCC(C)N1C(=O)c1cc(-c2ccc(Cl)c(Cl)c2)on1 (stereo not given)	7.7*	>77
CCCCC(=O)NCCc1cc2c(OC)ccc(OC)c2[nH]c1=O	i	>77
O=c1[nH]nc(Sc2ncnc3sccc23)n1CCc1ccccc1	>57	>77
CN(C)S(=O)(=O)c1cccc(CSc2cccc[n+]2[O-])c1	>57	>77
COCc1nnc(NC(=O)c2sc3ccccc3c2Cl)s1	i	>77
Cn1c(=O)c(C(=O)CSc2nncs2)c(N)n(Cc2ccccc2)c1=O	>57	>77
COc1ccc(N2CCN(C(c3ccccc3)c3nnnn3Cc3ccc(F)cc3)CC2)cc1 (stereo not given)	>57	>77
Cc1nc2c3cnn(-c4ccc(C)c(C)c4)c3ncn2n1	.	>77
SMILES	PK Bst	GBA activity
N#Cc1nc(-c2ccc(OCc3ccccc3)cc2)oc1N1CCC(C(N)=O)CC1	4.9*	>77
Cc1ccc(-n2c(C)cc(C3N=C(N)Nc4nc5ccccc5n43)c2C)c(C)c1 (stereo not given)	>57	?
CCCC(=O)Nc1ccc(C(=O)Nc2nnc(COC)s2)cc1	>57	0.77*
COC(=O)c1cc(Br)c(=O)n(Cc2ccc(OC)c(OC)c2)c1	>57	>77
Cc1ccc(Cn2c(NCCCn3ccnc3)nc3c2c(=O)n(C)c(=O)n3C)cc1	>57	>77
CCC(COC(=O)Nc1cccc(C)c1)NC(=O)OCC(C)C (stereo not given)	.	>77
O=C1CC(c2ccc3c(c2)OCO3)Sc2nc3ccccc3n21 (stereo not given)	4.5*	>77
COc1cccc(-c2cn3nc4c(nc3n2)CCCC4)c1	4.6*	>77
CCOC(=O)c1ccc(COC(=O)c2cc3ccccc3oc2=O)o1	>57	>77
Cc1ccc(Cl)cc1N1CCN(C(=O)CCC(=O)O)CC1	>57	>77
c1ccc2c(c1)CCN(c1nc3cc4c(cc3s1)OCCO4)C2	0.44*	>77
Cc1ccccc1CN1CCN(CC(=O)NCc2ccc3c(c2)OCO3)C1=O	>57	>77
Cc1cc(C)n(-c2ccc(C(=O)Nc3ccccn3)cc2)n1	i	>77
Cc1cc(NCCN2CCOCC2)n2ncc(-c3ccc(Cl)cc3)c2n1	>57	i
Cc1ccc(N=c2oc3cc(O)ccc3cc2C(N)=O)cc1	9.3*	?
Cc1nc(-c2coc3cc(OCC(=O)O)ccc3c2=O)cs1	9.6*	.
O=C(Nc1nsc(-c2ccccc2)n1)c1cccs1	7.8*	i
N#CC1=C(SCC(=O)NC23CC4CC(CC(C4)C2)C3)NC(=O)C(C#N)C12CCCCC2 (stereo not given)	>57	6.2*
O=C(Nc1ccccc1-c1nc2ccccc2o1)c1ccc2c(c1)OCCO2	>57	>77
O=C(Nc1ccncc1)C1COc2ccccc2O1 (stereo not given)	>57	i
CCCn1nnc(NC(=O)COc2ccc(C3CCCCC3)cc2)n1	>57	>77
N#CC1=C(SCC(=O)NC2CC2)NC(=O)C(C#N)C12CCCCC2 (stereo not given)	>57	>77
O=C1OCCC1Sc1nnc(-c2ccccc2)o1 (stereo not given)	8.8*	>77
Cc1nnc(SCc2cnc(-c3ccc(C(C)C)cc3)s2)n1C	0.56*	>77
Cc1ccc(NC(=O)c2ccc(NS(=O)(=O)c3c(C)noc3C)cc2)cc1C	>57	11*
SMILES	PK Bst	GBA activity
Cc1ccc(-n2ncc3c(=O)n(CC#N)cnc32)cc1C	>57	>77
COc1ccc(-c2nc(-c3ccc(Br)cc3)no2)c(OC)c1	6.3*	>77
CCOc1ccc2nc(C(C)O)[nH]c2c1 (stereo not given)	>57	?
COc1ccc(CC(C(=O)Nc2cccc(F)c2)c2nn[nH]n2)c(OC)c1 (stereo not given)	>57	>77
CCC(C(=O)NCc1ccco1)N(C(=O)CNS(=O)(=O)c1ccc(C)cc1)c1ccccc1OC (stereo not given)	>57	>77
Cc1nnc(NC(=O)c2sc3ccccc3c2Cl)s1	2.1*	15*
